Calls of active or inactive are those of the source. Cut-off read from the data, not from the text of the source: active = remaining activity below about 50%; inactive = the rest.

The target in the assay is Phospholipase D1 (Homo sapiens) (UniProt Q13393). The experiment in a line: cellular phospholipase D1 activity inhibition – Calu-1 cells, single concentration (AID 602144).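 Note: tested at 200 nM.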 Particulars: cellular PLD1 activity, active compounds read low.
Phospholipase D1 (Homo sapiens), sequence (Q13393 whole entry, looked up): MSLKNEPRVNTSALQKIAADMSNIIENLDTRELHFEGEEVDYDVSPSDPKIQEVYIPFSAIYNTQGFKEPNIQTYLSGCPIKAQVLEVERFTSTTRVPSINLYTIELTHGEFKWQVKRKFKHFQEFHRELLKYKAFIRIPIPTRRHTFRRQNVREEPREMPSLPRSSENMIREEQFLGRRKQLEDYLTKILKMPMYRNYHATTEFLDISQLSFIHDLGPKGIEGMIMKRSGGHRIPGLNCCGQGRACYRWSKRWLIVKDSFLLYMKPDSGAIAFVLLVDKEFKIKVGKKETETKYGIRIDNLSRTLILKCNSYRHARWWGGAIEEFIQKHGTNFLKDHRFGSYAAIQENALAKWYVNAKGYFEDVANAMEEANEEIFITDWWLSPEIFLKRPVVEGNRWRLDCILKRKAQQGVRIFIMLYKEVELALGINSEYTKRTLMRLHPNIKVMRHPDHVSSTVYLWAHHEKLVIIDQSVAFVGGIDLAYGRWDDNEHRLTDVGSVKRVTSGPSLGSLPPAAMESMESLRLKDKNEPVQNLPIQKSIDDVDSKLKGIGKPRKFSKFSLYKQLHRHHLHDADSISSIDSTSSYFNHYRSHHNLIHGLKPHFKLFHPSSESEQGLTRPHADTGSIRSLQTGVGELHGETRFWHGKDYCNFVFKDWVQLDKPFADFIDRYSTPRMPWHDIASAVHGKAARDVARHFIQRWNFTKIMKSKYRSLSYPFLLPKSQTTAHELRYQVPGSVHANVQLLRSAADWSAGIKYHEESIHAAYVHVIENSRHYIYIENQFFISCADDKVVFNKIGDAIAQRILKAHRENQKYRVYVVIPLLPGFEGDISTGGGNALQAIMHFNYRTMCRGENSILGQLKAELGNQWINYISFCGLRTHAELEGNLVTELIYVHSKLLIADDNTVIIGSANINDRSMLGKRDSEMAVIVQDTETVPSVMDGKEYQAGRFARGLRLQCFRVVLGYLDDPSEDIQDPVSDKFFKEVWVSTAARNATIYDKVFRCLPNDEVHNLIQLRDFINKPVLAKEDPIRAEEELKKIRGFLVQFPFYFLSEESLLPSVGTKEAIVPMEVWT
Phospholipase D1 (Homo sapiens), sequence (Q13393 whole entry, looked up): as above
As a reminder, the remaining activity is the signal under treatment as a percentage of the control signal. Consider `Cc1ccccc1NC(=S)NCCN1CCC(n2c(=O)[nH]c3ccccc32)CC1`, for which the remaining activity is 173% (inactive).
As for `C[C@H](CN1CCC2(CC1)CNc1ccccc12)NC(=O)c1cnc2ccccc2c1`, the remaining activity was 55% (inactive).
As for `COc1cccc(N2CCN(CCNC(=O)c3ccc(C(F)(F)F)cc3)CC2)c1`, the remaining activity was 102% (inactive).
For the molecule `C[C@@H](CN1CCC2(CC1)CN(S(C)(=O)=O)c1ccccc12)NC(=O)c1cnc2ccccc2c1`, the remaining activity is 118% (inactive).
On to `O=C1Cc2cc(CCN3CCN(c4nsc5ccccc45)CC3)c(Cl)cc2N1`, for which the remaining activity was 75.1% (inactive).
As for `COc1ccccc1NC(=S)NCCN1CCC(n2c(=O)[nH]c3ccccc32)CC1`, the remaining activity was 152% (inactive).
On to `O=C(NCCN1CCN(c2ccncc2)CC1)c1ccc(F)cc1O`, for which the remaining activity was 152% (inactive).
For the molecule `O=C(NCCN1CCN(c2ncccn2)CC1)c1ccc(F)cc1`, the remaining activity was 76.5% (inactive).
The value for `O=C(NCCN1CCC(n2c(=O)[nH]c3ccccc32)CC1)c1cc2ccccc2c2c1ccc1ccccc12` was 102% (inactive).
With `O=c1[nH]c2ccccc2n1C1CCN(CCNS(=O)(=O)c2ccccc2[N+](=O)[O-])CC1` the figure was 132% (inactive); with `NC1(CN2CCC(n3c(=O)[nH]c4ccccc43)CC2)CCCC1` (tested in a mixture with another compound), 86.8% (inactive); with `O=C(NCCN1CCN(c2ccncc2)CC1)c1c2ccccc2cc2ccccc12`, 183% (inactive).
The value for `C[C@@H](CN1CCC(c2nc3ccccc3[nH]2)CC1)NC(=O)C1CC1c1ccccc1` (some centres not stated) was 87.4% (inactive).
For the molecule `O=C(NCCN1CCC(n2c(=O)[nH]c3ccccc32)CC1)Nc1cccc(C(F)(F)F)c1`, the remaining activity was 135% (inactive).
With `CC(C)[C@@H](CN1CCC(n2c(=O)[nH]c3ccccc32)CC1)NC(=O)c1cc2cc(F)ccc2[nH]1`, the remaining activity was 69.6% (inactive).
With `CN(C)c1cccc2c(S(=O)(=O)NCCN3CCC(n4c(=O)[nH]c5ccccc54)CC3)cccc12` the figure was 127% (inactive).
Regarding `O=C(NCCN1CCC(n2c(=O)[nH]c3ccccc32)CC1)C1(c2ccccc2)CCC1`, the remaining activity was 127% (inactive).
Turning to `C[C@H](CN1CCC(n2nnc3ccccc32)CC1)NC(=O)c1cnc2ccccc2c1`, the remaining activity is 38.2% (active).
The value for `C[C@@H](CN1CCC(n2nnc3cc(C(F)(F)F)ccc32)CC1)NC(=O)c1ccc2ccccc2c1` was 65.2% (inactive).
Take `C=CCCCCCCCCC(=O)NCCN1CCC(n2c(=O)[nH]c3ccccc32)CC1`: the remaining activity is 81.3% (inactive).
Consider `O=C(NCCN1CC=C(n2c(=O)[nH]c3ccccc32)CC1)C1CC1c1ccccc1` (configuration not stated), for which the remaining activity was 0% (active).
Consider `O=C(NCCN1CCN(c2ccncc2)CC1)c1ccc2ccccc2c1`, for which the remaining activity was 139% (inactive).
With `C[C@@H](CN1CCC(n2c(=O)[nH]c3cc(I)ccc32)CC1)NC(=O)c1ccc(Cl)cc1` the figure was 15.5% (active); with `O=C(NCCN1CCC(n2c(=O)[nH]c3ccc(F)cc32)CC1)c1cccc2c1C(=O)c1ccccc1-2`, 0% (active); with `O=C(NCCN1CCC(n2c(=O)[nH]c3ccccc32)CC1)c1cc([N+](=O)[O-])cc([N+](=O)[O-])c1`, 50% (active).
Regarding `CC(C)[C@@H](CN1CCC(n2c(=O)[nH]c3ccccc32)CC1)NC(=O)c1ccc2ccccc2c1`, the remaining activity was 84.6% (inactive).
For `O=c1[nH]c2ccccc2n1C1CCN(CCNS(=O)(=O)c2ccc(Cl)cc2)CC1`, the remaining activity was 137% (inactive).
With `O=c1[nH]c2ccccc2n1C1CCN(CCNS(=O)(=O)c2cccc(C(F)(F)F)c2)CC1` the figure was 111% (inactive); with `C[C@@H](CN1CCC(n2c(=O)[nH]c3ccc(F)cc32)CC1)NC(=O)c1ccc(F)cc1`, 16% (active); with `O=C(NCCN1CCN(c2ccncc2)CC1)c1cc2cc(F)ccc2[nH]1`, 162% (inactive).
With `O=C(NCCN1CCC2(CC1)CNc1ccccc12)c1ccc2ccccc2c1` the figure was 43.9% (active); with `O=C(NCCN1CCC2(CC1)CNCc1ccccc12)c1cnc2ccccc2c1`, 95.4% (inactive); with `O=C(c1ccc(Cl)cc1)N1CCC2(CC1)C(=O)NCN2c1ccccc1`, 102% (inactive).
With `C[C@@H](CN1CC=C(n2c(=O)[nH]c3ccccc32)CC1)NC(=O)[C@H]1C[C@@H]1c1ccccc1` the figure was 15.7% (active); with `O=C(NCCN1CCC(c2nc3ccccc3[nH]2)CC1)c1cnc2ccccc2c1`, 123% (inactive); with `O=C(c1ccc2ccccc2c1)N1CCC2(CC1)C(=O)NCN2c1ccccc1`, 113% (inactive).
Take `O=C(NCCN1CCC(n2c(=O)[nH]c3cc(I)ccc32)CC1)c1ccc(Cl)cc1`: the remaining activity is 15.6% (active).

These data come from PubChem BioAssay AID602144 (Vanderbilt Specialized Chemistry Center, 2011).
